# PubChem BioAssay (Tox21)
# Calls of active or inactive are those of the source. The call rests on the fitted dose curve; in most records, active means well fitted curve in the direction sought with a large enough effect in the repeat runs; inconclusive means weak or mixed curves; inactive means flat fitted curve, though single readings scatter.
# Test: qHTS assay to test for compound auto fluorescence at 535 nm (green) in HepG2 cells (AID 720675)
# Settings: green autofluorescence 485/535 nm, 1 h; series mostly up to 91.3 µM
# Source text: National Center for Advancing Translational Sciences [NCATS]
# NIH Chemical Genomics Center [NCGC]
# U.S. Environmental Protection Agency [EPA]
# National Institutes of Environmental Health Sciences [NIEHS]
# National Toxicology Program [NTP]
# U.S. Food and Drug Administration [FDA]
# Compound auto fluorescence often interferes with screening of the compound library against various biological targets and signaling pathways. Some of these compounds may have fluorophoric properties. Such properties may interfere with the assay outputs resulting in false positives and/or negatives. To decrease such complications and ensure the compound activities are relevant in terms of biological response, the Tox21 10K compound library was screened for auto fluorescence.
# From the fluorophores used as reporter signals in our screening assays, the auto fluorescence equivalencies of compounds against three fluorophores have been evaluated: Triamterene, Fluorescein and Rose Bengal sodium for blue, green and red fluorescence, respectively. The fluorescence intensities were measured using Excitation/Emission wavelengths at 405/460nm, 485/535nm and 540/590nm for blue, green and red labels, respectively. This assay includes the green fluorescence data.
# Tox21 Assay Protocol Summary:
# 2,000 HepG2 cells in 5 uL of culture medium (MEM containing 10% FBS) per well were dispensed into black wall/clear bottom 1536-well plates using a Multidrop Combi Dispenser (ThermoFisher Scientific, Waltham, MA). The assay plates were incubated overnight at 37 C to allow cell attachment to the well bottom, followed by the transfer of 23 nL compound or DMSO vehicle by a pintool work station (Kalypsys , San Diego, CA). After the assay plates were incubated for 1 hr at 37 C and 5% CO2, fluorescence intensities in the assay plates were measured by an Envision (PerkinElmer, Shelton, CT) plate reader using three labels for measuring blue, green and red fluorescence at […] 460, 535 and 590 nm respectively.
row,Compound,outcome
1,OCC#CCO,inactive
2,CC(C)(N=C=O)c1cccc(C(C)(C)N=C=O)c1,inactive
3,O=C1CCCCC1,inactive
4,C/C=C(C)/C=C/C=C(C)C,inactive
5,C=C(C)C(=O)OCCCCCC,inactive
6,C=C(C)C(=O)OCCC[Si](OC)(OC)OC,inactive
7,Cc1ccc(C)c(C)c1,inactive
8,c1ccc2[nH]cnc2c1,inactive
9,C=C(C#N)C(=O)OCC,inactive
10,O=[N+]([O-])c1cc(N(CCO)CCO)ccc1NCCO,inactive
11,CC(C)n1c(/C=C/[C@@H](O)C[C@@H](O)CC(=O)O)c(-c2ccc(F)cc2)c2ccccc21,inactive
12,OC[C@@H](O)[C@H](O)[C@H](O)[C@@H](O)CO,inactive
13,O=S(=O)(O)CCS,inactive
14,O=C1O[C@H](CO)[C@@H](O)[C@H](O)[C@H]1O,inactive
15,NCCNCCNCCNCCN,inactive
16,O=C(Oc1ccccc1)c1ccc(O)cc1,inactive
17,CNC[C@H](O)[C@@H](O)[C@H](O)[C@H](O)CO,inactive
18,NC(=O)NNc1ccccc1,inactive
19,CCc1ccccc1O,inactive
20,CCOC(=O)[C@H](CCc1ccccc1)N[C@@H](C)C(=O)N1Cc2ccccc2C[C@H]1C(=O)O,inactive

row,Compound,outcome
1,CCCCOCCOCCOC(=O)CCCCC(=O)OCCOCCOCCCC,inactive
2,Cn1c([N+](=O)[O-])cnc1COC(N)=O,inactive
3,CN(C)c1cccc(O)c1,inactive
4,Clc1cc(Cl)c(Cl)cc1Cl,inactive
5,Nc1nc2ncc(CNc3ccc(C(=O)N[C@@H](CCC(=O)O)C(=O)O)cc3)nc2c(=O)[nH]1,inactive
6,OC[C@@H](O)[C@@H](O)[C@H](O)[C@@H](O)CO,inactive
7,CCCCC(CC)COC(=O)/C=C\C(=O)OCC(CC)CCCC (stereo not given),inactive
8,C=C1CC[C@H](O)CC1=C/C=C1\CCC[C@]2(C)[C@@H]([C@H](C)/C=C/[C@H](C)C(C)C)CC[C@@H]12,inactive
9,CN(C)c1ccc(C(=N)c2ccc(N(C)C)cc2)cc1,inactive
10,CC#C[C@]1(O)CC[C@H]2[C@@H]3CCC4=CC(=O)CCC4=C3[C@@H](c3ccc(N(C)C)cc3)C[C@@]21C,inactive
11,CC(C)Cc1ccccc1,inactive
12,CN(CCOc1ccc(CC2SC(=O)NC2=O)cc1)c1ccccn1 (stereo not given),inactive
13,CC1=CC[C@H]2C[C@@H]1C2(C)C,inactive
14,CCCCC(CC)COC(C)=O (stereo not given),inactive
15,CCCCCC/C=C/CCCCCCCC(=O)O,inactive
16,CC1(C)CC(N=C=O)CC(C)(CN=C=O)C1 (stereo not given),inactive
17,CC1=C(/C=C/C(C)=C/C=C/C(C)=C/CO)C(C)(C)CCC1,inactive
18,CC(=O)[C@@]1(O)CC[C@H]2[C@@H]3CCC4=CC(=O)CC[C@]4(C)[C@H]3CC[C@@]21C,inactive
19,COC(=O)Nc1nc2ccc(Sc3ccccc3)cc2[nH]1,inactive
20,C=C(C)C(=O)OCC(CC)(COC(=O)C(=C)C)COC(=O)C(=C)C,inactive
